The nature of experiment [1]: ATG_CRE_CIS: Attagene CIS-FACTORIAL HepG2 Assay for human cAMP Responsive Element (CRE) binding protein 3 (AID 2282926). To be noted: HepG2 CRE cis-reporter, Attagene multiplexed mRNA; actives raise or lower the signal. In short, it runs like this:
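Readout: fluorescently labelled reporter transcripts resolved by capillary electrophoresis after RT-PCR, taken 24 h post-dosing in transfected HepG2. Endogenous transcription factor activity drives each cis-element reporter; gain or loss of signal fitted relative to DMSO control.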

Experiment [2] concerns the target CCAAT/enhancer-binding protein beta (Homo sapiens) (UniProt P17676). Kind of experiment: ATG_C_EBP_CIS: Attagene CIS-FACTORIAL HepG2 Assay for human CCAAT/Enhancer Binding Protein (C/EBP) beta (AID 2282927). To be noted: HepG2 Attagene cis-factorial transcription factor reporter; actives raise or lower the signal. In short, it runs like this:
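Endogenous transcription factor activity in human liver HepG2 cells is inferred from induction of a CEBPB-linked reporter mRNA. Exposure lasts 24 h; activity is fitted in both directions relative to DMSO.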

Experiment [3] can be described thus: ATG_CMV_CIS: Attagene CIS-FACTORIAL HepG2 Assay for human CMV (Internal Marker) (AID 2282928).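 Further: endpoint acts as a background internal control marker rather than a target.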 Conditions: HepG2 CMV promoter reporter, transcription factor profiling; actives raise or lower the signal. The essentials: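 Readout: fluorescent reporter cDNA fragments separated by capillary electrophoresis after RT-PCR and HpaI cut. Cells: HepG2 carrying transfected cis-promoter reporter constructs, dosed 24 h. Endpoint serves as background internal-marker control, fit bidirectionally versus DMSO.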

Experiment [4] can be described thus: ATG_DR4_LXR_CIS: Attagene CIS-FACTORIAL HepG2 Assay for human Liver X Receptor (LXR), DR4 submotif (AID 2282929). Conditions: HepG2 Attagene DR4 cis-reporter, mRNA transcription; actives raise or lower the signal. The essentials: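 Measures endogenous transcription factor activity via a DR4-driven reporter transcript in human HepG2 cells. Compounds incubated 24 h; mRNA quantified by RT-PCR and capillary electrophoresis, analysed as gain or loss of signal versus DMSO.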

For experiment [5], the target named is Aryl hydrocarbon receptor (Homo sapiens) (UniProt P35869). Kind of experiment: ATG_Ahr_CIS: Attagene CIS-FACTORIAL HepG2 Assay for human Aryl Hydrocarbon Receptor (Ahr) (AID 2282930). Conditions: HepG2 AhR cis-factorial reporter transcription; actives raise or lower the signal. The essentials:
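Transient MRTU transfection of HepG2 → 24 h compound exposure → total RNA, oligo(dT) RT → PCR, 6-FAM extension, HpaI cut → CE fluorescence. DMSO = baseline; bidirectional curve fit.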

A short description of experiment [6]: ATG_AP_1_CIS: Attagene CIS-FACTORIAL HepG2 Assay for human Activator Protein 1 (AP-1) (AID 2282931). Conditions: HepG2 Attagene cis-factorial AP-1 reporter mRNA; actives raise or lower the signal. In short, it runs like this:
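Bidirectional concentration-response fitting against DMSO controls. Underlying signal: reporter mRNA from cis-promoter constructs in transiently transfected HepG2, measured after 24 h by RT-PCR and capillary electrophoresis.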

The nature of experiment [7]: ATG_AP_2_CIS: Attagene CIS-FACTORIAL HepG2 Assay for human Activator Protein 2 (AP-2) (AID 2282932). To be noted: HepG2 AP-2 cis-reporter, Attagene transcription factor profiling; actives raise or lower the signal. The essentials:
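Endogenous transcription factor activity is reported through transfected multiplex reporter constructs in HepG2, after 24 h of compound exposure. Transcripts were quantified by RT-PCR and capillary electrophoresis of fluorescent fragments. Bidirectional fit against DMSO.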

Experiment [8] is described as follows: ATG_BRE_CIS: Attagene CIS-FACTORIAL HepG2 Assay for human Bone Morphogenetic Protein (BMP) Response Element (BRE) (AID 2282933). Conditions: HepG2 BMP response element reporter, Attagene transcription factor profiling; actives raise or lower the signal. The essentials: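 HepG2 cells transiently transfected with multiplexed cis-element reporter units were dosed with chemical for 24 h. Reporter mRNA was measured by RT-PCR with fluorescent labelling, HpaI digestion and capillary electrophoresis; bidirectional fitting relative to DMSO.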

Experiment [9] addresses Retinoic acid receptor alpha (Homo sapiens) (UniProt P10276). Kind of experiment: ATG_DR5_RAR_CIS: Attagene CIS-FACTORIAL HepG2 Assay for human Retinoic Acid Receptor Alpha (RARE), DR5 submotif (AID 2282934). To be noted: HepG2 Attagene cis-factorial RARE DR5 reporter, mRNA; actives raise or lower the signal. In short, it runs like this: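 Transient MRTU transfection of HepG2; 24 h compound treatment; TriZol RNA, oligo(dT) RT, PCR, FAM labelling, capillary electrophoresis. Bidirectional fit vs DMSO. Endogenous TF activity at DR5 RARE.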

Experiment [10] addresses Transcription factor E2F1 (Homo sapiens) (UniProt Q01094). Kind of experiment: ATG_E2F_CIS: Attagene CIS-FACTORIAL HepG2 Assay for human E2F Transcription Factor 1 (AID 2282935). Conditions: HepG2 Attagene cis-reporter, E2F reporter RNA transcripts; actives raise or lower the signal. The essentials: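 Gain or loss of reporter transcript, fitted against DMSO, reflects E2F1-driven transcription. Transiently transfected HepG2 dosed 24 h before RNA isolation. Quantified by fluorescent RT-PCR products separated by capillary electrophoresis.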

The nature of experiment [11]: ATG_E_Box_CIS: Attagene CIS-FACTORIAL HepG2 Assay for human Enhancer Box (E-box) (AID 2282936). Conditions: HepG2 E-box cis-reporter transcription, actives raise or lower the signal. In short, it runs like this: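 E-box-driven reporter transcripts measured in transiently transfected HepG2 after 24 h exposure: RNA reverse-transcribed, PCR-amplified, fluorescently labelled, digested and resolved by capillary electrophoresis. Gain or loss relative to DMSO.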

Experiment [12] can be described thus: ATG_M_61_CIS: Attagene CIS-FACTORIAL HepG2 Assay for M61 Transcription Factor (Internal Marker) (AID 2282937). Conditions: HepG2 Attagene CIS-FACTORIAL M61 internal marker reporter; actives raise or lower the signal. In short, it runs like this: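 Fluorescence from labelled cDNA fragments, separated by capillary electrophoresis, quantifies reporter induction. HepG2 cells bearing transiently transfected cis-promoter MRTUs were incubated with test chemical for 24 h; DMSO defined baseline for gain/loss fitting.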

Experiment [13] in a line: ATG_EGR_CIS: Attagene CIS-FACTORIAL HepG2 Assay for human Early Growth Response 1 (EGR1) (AID 2282938). Conditions: HepG2 Attagene CIS-FACTORIAL EGR reporter mRNA; actives raise or lower the signal. The essentials:
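Cell-based multiplex transcription assay: HepG2 carrying transfected cis-element reporter units, 24 h chemical treatment. Fluorescence from capillary electrophoresis of RT-PCR products gives mRNA levels; fitting is bidirectional relative to DMSO.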

Experiment [14] is described as follows: ATG_M_19_CIS: Attagene CIS-FACTORIAL HepG2 Assay for M19 Transcription Factor (Internal Marker) (AID 2282939). Conditions: HepG2 Attagene CIS-FACTORIAL M19 internal marker reporter; actives raise or lower the signal. The essentials:
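HepG2 cells transiently transfected with cis-regulated multiple reporter transcription units were dosed for 24 h; reporter mRNA was quantified by RT-PCR, 6-FAM primer-extension labelling, HpaI digestion and capillary electrophoresis, with bidirectional fitting against DMSO baseline.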

Experiment [15] in a line: ATG_Ets_CIS: Attagene CIS-FACTORIAL HepG2 Assay for human Erythroblast Transformation Specific (ETS) (AID 2282941). Conditions: HepG2 ETS cis-reporter transcription, actives raise or lower the signal. In short, it runs like this: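 RT-PCR/capillary electrophoresis fluorescence read-out of reporter mRNA; HepG2 transient multi-reporter transfection; 24 h compound exposure; gain or loss of signal fitted bidirectionally relative to DMSO.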

Experiment [16] is described as follows: ATG_FoxO_CIS: Attagene CIS-FACTORIAL HepG2 Assay for human Forkhead box O (FoxO) (AID 2282943). Conditions: HepG2 Attagene cis-reporter, FoxO element, mRNA; actives raise or lower the signal. The essentials: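 HepG2, transient MRTU transfection (cis element, endogenous TFs). Dose 24 h. TriZol RNA → oligo(dT) RT → PCR → 6-FAM primer extension → HpaI cut → CE. Gain/loss vs DMSO.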

A short description of experiment [17]: ATG_GATA_CIS: Attagene CIS-FACTORIAL HepG2 Assay for human GATA Binding Protein (AID 2282944). Conditions: HepG2 GATA cis-element reporter, Attagene multiplex mRNA; actives raise or lower the signal. The essentials: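 HepG2 cells transiently transfected with multiplexed cis-element reporter units reflecting endogenous transcription factor activity; reporter mRNA measured after 24 h dosing by RT-PCR, 6-FAM labeling, HpaI digestion and capillary electrophoresis. Bidirectional fitting versus DMSO baseline.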

A short description of experiment [18]: ATG_GLI_CIS: Attagene CIS-FACTORIAL HepG2 Assay for human Zinc Finger Protein GLI1 (AID 2282945). Conditions: HepG2, Attagene cis-factorial reporter mRNA, GLI element; actives raise or lower the signal. In short, it runs like this:
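Bidirectional curve fits relative to DMSO, using reporter mRNA levels from RT-PCR plus capillary electrophoresis. Cells were HepG2 transiently carrying cis-regulated reporter constructs, harvested 24 h after dosing.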

Experiment [19] addresses Bile acid receptor (Homo sapiens) (UniProt Q96RI1). Kind of experiment: ATG_IR1_CIS: Attagene CIS-FACTORIAL HepG2 Assay for human Nuclear Receptor Subfamily 1 Group H Member 4 (NR1H4), IR1 submotif (AID 2282946). Conditions: IR1 reporter transcription, actives raise or lower the signal. In short, it runs like this:
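HepG2 cells transiently transfected with multiplexed cis-element reporter units read endogenous transcription factor activity. After 24 h compound exposure, reporter mRNA was quantified by RT-PCR, fluorescent labelling, HpaI digestion and capillary electrophoresis; bidirectional fitting versus DMSO baseline.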

Experiment [20] addresses Hepatocyte nuclear factor 3-beta (Homo sapiens) (UniProt Q9Y261). Kind of experiment: ATG_FoxA2_CIS: Attagene CIS-FACTORIAL HepG2 Assay for human Forkhead box A2 (FOXA2) (AID 2282942). To be noted: HepG2 cis-reporter transcription factor activity, 24 h; actives raise or lower the signal. The essentials: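 In transiently transfected human HepG2 cells, promoter-driven reporter mRNA levels after 24 h chemical exposure are determined via RT-PCR with capillary electrophoresis. DMSO serves as baseline for bidirectional fitting.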

Activity calls are given as the source filed them. How the source made its calls: active means hit-call score of the fitted dose curve at least 0.9, where 1 is the maximum; inactive means score below 0.9.

This note sets out measurements from PubChem BioAssay (EPA / NIEHS).

The AC50 is the midpoint of the concentration-response curve, whichever way the signal moves.

Hepatocyte nuclear factor 3-beta (Homo sapiens), sequence (Q9Y261 whole entry, looked up): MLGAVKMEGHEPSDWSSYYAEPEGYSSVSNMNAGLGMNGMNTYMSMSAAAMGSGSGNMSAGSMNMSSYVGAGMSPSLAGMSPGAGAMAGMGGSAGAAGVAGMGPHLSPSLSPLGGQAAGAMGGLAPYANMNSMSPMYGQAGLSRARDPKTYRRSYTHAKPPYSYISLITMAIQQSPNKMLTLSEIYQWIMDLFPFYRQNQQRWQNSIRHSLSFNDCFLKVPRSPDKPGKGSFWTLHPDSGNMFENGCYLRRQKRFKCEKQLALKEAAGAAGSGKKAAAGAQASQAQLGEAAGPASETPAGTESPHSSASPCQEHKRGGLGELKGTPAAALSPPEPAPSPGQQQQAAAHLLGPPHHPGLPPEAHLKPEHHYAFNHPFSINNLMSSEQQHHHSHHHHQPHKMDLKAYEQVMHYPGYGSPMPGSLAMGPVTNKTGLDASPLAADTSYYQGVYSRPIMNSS
Aryl hydrocarbon receptor (Homo sapiens), sequence (P35869 whole entry, looked up): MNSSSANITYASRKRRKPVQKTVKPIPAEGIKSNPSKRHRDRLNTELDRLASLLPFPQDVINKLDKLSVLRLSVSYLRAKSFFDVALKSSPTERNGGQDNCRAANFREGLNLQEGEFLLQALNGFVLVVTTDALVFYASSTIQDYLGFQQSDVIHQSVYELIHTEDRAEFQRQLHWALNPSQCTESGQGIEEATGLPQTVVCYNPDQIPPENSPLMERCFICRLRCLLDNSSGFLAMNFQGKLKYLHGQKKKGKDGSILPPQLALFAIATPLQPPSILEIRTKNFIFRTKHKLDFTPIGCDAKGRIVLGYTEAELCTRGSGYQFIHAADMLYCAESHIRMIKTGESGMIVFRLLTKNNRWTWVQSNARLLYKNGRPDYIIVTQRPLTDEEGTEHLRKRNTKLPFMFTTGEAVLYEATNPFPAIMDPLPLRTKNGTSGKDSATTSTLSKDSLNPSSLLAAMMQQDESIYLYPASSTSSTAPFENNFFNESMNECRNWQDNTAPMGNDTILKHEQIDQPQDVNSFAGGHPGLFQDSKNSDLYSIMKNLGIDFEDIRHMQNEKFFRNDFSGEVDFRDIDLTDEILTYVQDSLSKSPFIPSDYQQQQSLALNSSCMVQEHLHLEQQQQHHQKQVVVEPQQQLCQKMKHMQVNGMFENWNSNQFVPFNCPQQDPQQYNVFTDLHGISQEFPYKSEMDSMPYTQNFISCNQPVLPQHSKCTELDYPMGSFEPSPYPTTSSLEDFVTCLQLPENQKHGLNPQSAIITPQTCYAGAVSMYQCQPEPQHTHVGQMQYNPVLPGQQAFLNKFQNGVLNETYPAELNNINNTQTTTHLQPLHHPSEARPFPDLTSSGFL
Retinoic acid receptor alpha (Homo sapiens), sequence (P10276 whole entry, looked up): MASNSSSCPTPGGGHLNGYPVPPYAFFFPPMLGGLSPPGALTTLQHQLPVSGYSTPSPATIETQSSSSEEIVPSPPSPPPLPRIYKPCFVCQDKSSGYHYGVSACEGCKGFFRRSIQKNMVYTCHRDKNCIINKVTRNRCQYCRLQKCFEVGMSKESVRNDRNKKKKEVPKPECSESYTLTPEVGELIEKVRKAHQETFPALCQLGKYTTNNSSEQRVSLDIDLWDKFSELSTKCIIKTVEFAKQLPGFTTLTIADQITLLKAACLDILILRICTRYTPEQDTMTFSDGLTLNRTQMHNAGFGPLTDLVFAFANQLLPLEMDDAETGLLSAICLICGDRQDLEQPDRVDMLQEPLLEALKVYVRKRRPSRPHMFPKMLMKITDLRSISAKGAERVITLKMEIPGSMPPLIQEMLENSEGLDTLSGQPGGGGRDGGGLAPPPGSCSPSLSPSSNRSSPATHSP
CCAAT/enhancer-binding protein beta (Homo sapiens), sequence (P17676 whole entry, looked up): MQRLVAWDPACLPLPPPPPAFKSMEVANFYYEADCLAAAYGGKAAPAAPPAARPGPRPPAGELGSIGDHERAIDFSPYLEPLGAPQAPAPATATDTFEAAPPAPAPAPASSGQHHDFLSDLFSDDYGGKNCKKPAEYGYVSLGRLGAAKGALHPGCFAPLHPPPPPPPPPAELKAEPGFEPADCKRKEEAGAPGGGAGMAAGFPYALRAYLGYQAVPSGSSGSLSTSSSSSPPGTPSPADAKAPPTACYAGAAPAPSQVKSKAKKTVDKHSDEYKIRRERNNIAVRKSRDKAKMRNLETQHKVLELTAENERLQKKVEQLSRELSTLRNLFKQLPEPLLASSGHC
Transcription factor E2F1 (Homo sapiens), sequence (Q01094 whole entry, looked up): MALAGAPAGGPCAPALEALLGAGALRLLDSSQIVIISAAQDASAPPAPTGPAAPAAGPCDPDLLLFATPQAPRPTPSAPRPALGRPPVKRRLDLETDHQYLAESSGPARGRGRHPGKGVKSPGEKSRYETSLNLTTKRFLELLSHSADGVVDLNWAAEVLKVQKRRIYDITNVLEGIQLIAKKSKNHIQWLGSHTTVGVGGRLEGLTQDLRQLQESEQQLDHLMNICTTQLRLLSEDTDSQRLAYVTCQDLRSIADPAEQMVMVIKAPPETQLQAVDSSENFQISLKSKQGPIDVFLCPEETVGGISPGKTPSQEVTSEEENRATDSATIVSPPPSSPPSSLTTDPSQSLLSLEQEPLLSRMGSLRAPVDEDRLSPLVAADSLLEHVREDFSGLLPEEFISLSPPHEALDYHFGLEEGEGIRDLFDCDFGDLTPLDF
Bile acid receptor (Homo sapiens), sequence (Q96RI1 whole entry, looked up): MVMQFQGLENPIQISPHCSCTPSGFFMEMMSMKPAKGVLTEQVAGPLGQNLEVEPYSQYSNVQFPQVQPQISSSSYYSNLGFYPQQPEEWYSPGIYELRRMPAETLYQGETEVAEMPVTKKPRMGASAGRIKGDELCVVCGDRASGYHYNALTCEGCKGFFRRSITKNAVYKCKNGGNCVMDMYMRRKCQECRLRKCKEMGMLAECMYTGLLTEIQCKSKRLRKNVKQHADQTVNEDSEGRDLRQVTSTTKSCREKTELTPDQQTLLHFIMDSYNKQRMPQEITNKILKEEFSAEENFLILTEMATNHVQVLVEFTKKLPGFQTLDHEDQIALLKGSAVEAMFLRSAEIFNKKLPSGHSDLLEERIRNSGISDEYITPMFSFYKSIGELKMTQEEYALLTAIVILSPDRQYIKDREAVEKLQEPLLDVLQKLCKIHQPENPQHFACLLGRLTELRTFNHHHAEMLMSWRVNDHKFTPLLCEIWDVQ

Take `O=C(O)CCCCCCCCCCCC(=O)O`: the result in experiment [1], in experiment [2], in experiment [3], in experiment [4], in experiment [5] and in experiment [6] was inactive. For the same compound, the outcome in experiment [7], in experiment [8], in experiment [9], in [10], in [11] and in experiment [12] was inactive. The call in experiment [13], in experiment [14], in [15], in experiment [16], in [17] and in [18] was inactive. Further, the result in experiment [19] was inactive.

Take `COc1ccc(COC(C)=O)cc1`: the call in experiment [1], in experiment [2], in [3], in [4], in experiment [5] and in [6] was inactive. Also, the compound was called inactive in experiment [7], in experiment [8], in experiment [9], in experiment [10], in experiment [11] and in [12]. Also, the result in experiment [13], in experiment [15], in experiment [20], in experiment [16], in [17] and in experiment [18] was inactive. In [19], the compound was called inactive.

`Nc1ccc(NCCO)c([N+](=O)[O-])c1`: the compound was classed as inactive in experiment [1], in experiment [2], in experiment [3], in experiment [4], in experiment [6] and in experiment [7]. Besides, the call in experiment [8], in experiment [9], in [10], in experiment [11], in [12] and in [14] was inactive. For the same compound, the call in [15], in experiment [20], in [16], in experiment [17] and in experiment [18] was inactive. Also, in experiment [5], the AC50 was 7.19 µM (active).

As to `CCCC(=O)OC(C)(C)Cc1ccccc1`, the call in [1], in [2], in experiment [3], in experiment [4], in experiment [6] and in experiment [7] was inactive. The call in experiment [8], in [9], in [10], in [11], in [12] and in [14] was inactive. Further, the result in experiment [15], in [20], in experiment [16], in [17] and in experiment [18] was inactive. The AC50 in experiment [5] is 72.8 µM (active).
